Results: the supplement of paper PMC6555819

Tests used:
Assay in all cases: PBM binding z-score (relative to random genomic background probes); higher = stronger binding; sequences stand for … in GC…GCGATTGACAGCGTAGAATGAAGG
[1] = system: FXR:RXRa (NR concentration 270 nM, RXRa partner concentration 90 nM)
Outline: (§1)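 Ligand-free nuclear receptor dimers were applied to custom Agilent 4×180K protein-binding microarrays whose double-stranded probes carried direct-repeat seeds, single-nucleotide variants, half-site ablations and random human genomic background sequences in 34-nt variable regions. Incubation lasted 1 h. Binding z-scores were computed against the random background probes from regression-normalized fluorescence.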

[2] = system: LXRa:RXRa (NR concentration 270 nM, RXRa partner concentration 90 nM)
Outline: as §1

[3] = system: LXRa homodimer (NR concentration 270 nM)
Outline: as §1

[4] = system: LXRb:RXRa (NR concentration 270 nM, RXRa partner concentration 90 nM)
Outline: as §1

[5] = system: LXRb homodimer (NR concentration 270 nM)
Outline: as §1

[6] = system: PPARa:RXRa (NR concentration 270 nM, RXRa partner concentration 90 nM)
Outline: as §1

[7] = system: PPARg:RXRa (NR concentration 180 nM, RXRa partner concentration 90 nM)
Outline: as §1

[8] = system: PPARg:RXRa 270nM:90nM, anti-RXR (NR concentration 270 nM, RXRa partner concentration 90 nM)
Outline: as §1

[9] = system: PPARg:RXRa 30nM:10nM, anti-RXR (NR concentration 30 nM, RXRa partner concentration 10 nM)
Outline: as §1

[10] = system: PPARg:RXRa 90nM:30nM, anti-RXR (NR concentration 90 nM, RXRa partner concentration 30 nM)
Outline: as §1

[11] = system: PPARg:RXRa DBDmut IVT, anti-RXR (DBD mutation: RXRa K156A/R161A, NR concentration 270 nM, RXRa partner concentration 90 nM)
Outline: as §1

[12] = system: PPARg:RXRa IVT, anti-PPARg (NR concentration 270 nM, RXRa partner concentration 90 nM)
Outline: as §1

[13] = system: PPARg DBDmut:RXRa IVT, anti-PPARg (DBD mutation: PPARg1 K132A/R137A, NR concentration 270 nM, RXRa partner concentration 90 nM)
Outline: as §1

[14] = system: PPARg DBDmut IVT, anti-PPARg (DBD mutation: PPARg1 K132A/R137A, NR concentration 270 nM)
Outline: as §1

[15] = system: PPARg homodimer (NR concentration 180 nM)
Outline: as §1

[16] = system: PXR:RXRa (NR concentration 270 nM, RXRa partner concentration 90 nM)
Outline: as §1

[17] = system: PXR homodimer (NR concentration 270 nM)
Outline: as §1

[18] = system: RARa:RXR (NR concentration 270 nM, RXRa partner concentration 90 nM)
Outline: as §1

[19] = system: RARa homodimer (NR concentration 270 nM)
Outline: as §1

[20] = system: RARb:RXRa (NR concentration 270 nM, RXRa partner concentration 90 nM)
Outline: as §1

Row | Sequence | PBM binding z-score [1] | PBM binding z-score [2] | PBM binding z-score [3] | PBM binding z-score [4] | PBM binding z-score [5] | PBM binding z-score [6] | PBM binding z-score [7] | PBM binding z-score [8] | PBM binding z-score [9] | PBM binding z-score [10] | PBM binding z-score [11] | PBM binding z-score [12] | PBM binding z-score [13] | PBM binding z-score [14] | PBM binding z-score [15] | PBM binding z-score [16] | PBM binding z-score [17] | PBM binding z-score [18] | PBM binding z-score [19] | PBM binding z-score [20]
1 | ACGAGCAGGCCAAGTTTGGGTCACTCAAACAAAG | 0.0598 | -0.0138 | -0.363 | 0.536 | -0.887 | 1.33 | -0.00564 | 0.0624 | -0.543 | -0.429 | -0.114 | 0.246 | -0.842 | -0.922 | 0.235 | 0.69 | -0.152 | 1.46 | -0.613 | 1.54
2 | CAAACTGGGTCACAGAGGTCAAAGTCCGTGCGTA | 6.46 | 6.47 | 6.04 | 5.99 | 1.68 | 6.5 | 9.86 | 7.93 | 6.54 | 8.19 | 7.82 | 8.76 | 4.79 | 4.1 | 3.96 | 6.74 | 9 | 7.06 | 0.622 | 5.21
3 | CGAACTAGGTCATCCAGGACAGTTAATACATTGA | 4.18 | 2.59 | 0.501 | 2.29 | 0.155 | 4.77 | 7.57 | 6.32 | 3.81 | 5.9 | 7.93 | 8.11 | 4.57 | 2.72 | 2.19 | 2.02 | 1.63 | 2.6 | 1.19 | 3.72
4 | TCATATAGGTAAATGCTAGGCGAAAGTCCGATCT | 0.564 | 0.758 | 0.304 | 0.58 | -0.0313 | 0.932 | 0.63 | 2.22 | 3.7 | 2.88 | 3.99 | 1.93 | 1.19 | 0.583 | 0.561 | 0.4 | 0.459 | 0.458 | 0.728 | 0.249
5 | AGAACGAGGGCAATGGGTTGATAGCACGGGTGGC | 0.877 | 0.764 | -0.127 | 0.316 | 0.02 | 1.67 | 1.78 | 1.38 | -0.00991 | 1.08 | 3.27 | 3.01 | 0.598 | -0.394 | 1.19 | 1.48 | 4.66 | 0.466 | 0.403 | 2.4
6 | CGTCCAAGGTCAGCAGGTCATTGAAAGCGACGTG | 6.58 | 4.67 | 1.51 | 3.86 | -0.214 | 5.46 | 5.09 | 4.94 | 1.14 | 3.42 | 2.83 | 3.78 | 0.265 | -0.0575 | 3.28 | 4.51 | 0.829 | 5.89 | 0.397 | 5.51
7 | GCAGACAGGTGAAACGCTGGTAACTCAGGGTGGC | -0.319 | 0.0267 | -0.492 | -0.149 | -1.44 | 0.737 | 0.389 | 0.0806 | -0.77 | -0.171 | 0.871 | 0.415 | -0.505 | -0.62 | -1.22 | -0.38 | -0.927 | 0.0217 | -0.662 | 0.668
8 | GGAACGAGGGCAAAGTTGATTGCATCTGTCGACG | 1.25 | 0.976 | -0.336 | 0.888 | -0.546 | 3.9 | 6.23 | 6.84 | 5.63 | 6.92 | 4.27 | 4.05 | 0.0713 | -0.581 | 0.375 | 1.16 | 0.179 | 1.39 | -0.237 | 2.18
9 | ATCGAAAGGTCGTGAGGTGAATATACAGAAAGGC | 5.8 | 4.42 | 0.33 | 3.66 | 0.583 | 5.66 | 4.88 | 4.97 | 2 | 3.71 | 0.388 | 2.93 | 1.73 | 0.704 | 2.17 | 3.53 | 0.656 | 4.96 | 1.14 | 4.12
10 | CCTAGTTGGTCAAGGTGACACACGCTATAGGTAC | 0.697 | 0.276 | 0.273 | 0.592 | 0.0749 | 1.33 | 1.71 | 1.93 | 0.466 | 1.32 | 1.63 | 3.11 | 0.179 | 0.257 | 1.46 | 0.478 | 0.557 | 1.28 | 1.57 | 1.86
11 | CCTACTGGGCCATTCAGAGGTCATTGAGCATATG | 2.93 | 4.74 | 6.54 | 3.65 | 0.261 | 4.02 | 2.49 | 3.28 | 1.01 | 2.38 | 4 | 4.21 | 0.182 | -0.178 | 2.75 | 4.88 | 2.54 | 4.74 | 0.462 | 3.14
12 | CCTACTGGGACATTCAGAGGTCATTGATCATATG | 3.08 | 4.71 | 7.13 | 4.05 | 1.06 | 3.74 | 2.3 | 3.13 | 0.845 | 2.31 | 4.26 | 3.96 | 0.709 | 0.697 | 3.07 | 5.15 | 3.43 | 4.96 | 1.35 | 3.11
13 | ATCTCTAGGTAAAGTTCAGTGCAAGATCGATAGA | 1.53 | 2.29 | 2.02 | 1.43 | 0.722 | 2.52 | 3.48 | 4.48 | 2.63 | 4.43 | 2.92 | 2.81 | 0.415 | 1.22 | 2.51 | 2.32 | 1.67 | 1.49 | 1.38 | 2.78
14 | ACTAGTTGGTCAGCTGAGGTCGCACACAATTCGG | 1.01 | 0.732 | 0.139 | 1.1 | 0.147 | 1.49 | 0.497 | 0.445 | -0.204 | 0.316 | 1.03 | 1.57 | 0.582 | 0.333 | 0.559 | 3.02 | 0.134 | 1.79 | -0.0842 | 1.91
15 | ATACCAAGGTGATGGTGAGGTCGTTGATACTAAC | 0.921 | 0.64 | 0.268 | 1.09 | -0.372 | 1.56 | 0.532 | 0.222 | 0.0287 | 0.21 | 0.223 | 1.12 | 0.793 | 0.597 | 1.2 | 2.71 | 1.55 | 1.47 | 0.462 | 1.17
